Compounds without any hit were thinned out: in the full panel of roughly 83,000, 20% have a hit.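 Each cell line was grown in a 96-well plate and treated with one concentration of compound for 48 hours. Values below 10 were considered active.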 Unmarked numbers belong to inactive results. Active and inactive are the calls of the source.
System: HL-60(TB) leukemia
Assay: NCI-60 one-dose screen, 48 h (100 = growth as untreated, 0 = no growth, -100 = all killed)
Settings: 10 µM unless noted

Compound | growth
O=C1c2cc3c(cc2-c2c1c1cc(F)c(F)cc1c(=O)n2C[C@H](O)CO)OCO3 | -16.4% (active)
c1ccc(CC(NCCNC(Cc2ccccc2)c2ccccc2)c2ccccc2)cc1 (stereo not given) | -0.655% (active)
COc1ccccc1/C=C/C(=O)CCC(=O)O | 88.3%
CCOC(=O)c1ccc2c(c1)ncn2-c1ccc(NC(=O)Nc2cccc(C)c2)cc1 | 78.3%
Clc1ccc2c(NCCCN3CCN(c4nc(N5CCOCC5)nc5ccccc45)CC3)ccnc2c1 | -51.5% (active)
C[C@@H]1COC(Nc2ccc3ncnc(Nc4ccc(OCc5nccs5)c(Cl)c4)c3c2)=N1 | 31.3%
COc1ccccc1C(=O)/C=C/c1ccccc1 | 77%
CC(=O)CC[C@H]1C(=O)N[C@@H](C(C)C)C(=O)N[C@@H](Cc2cc(O)cc(F)c2)C(=O)N2CCC[C@H](N2)C(=O)O[C@H](/C(C)=C/C=C/C(=O)OC(C)(C)C)C/C=C/C=C/[C@H](O)[C@H](C)[C@H]1O | 56%
O=C(Nc1ccc(-c2nc3ccc(NC(=O)c4ccc(Cl)cc4)cc3[nH]2)cc1)c1ccc(Cl)cc1 | -45.9% (active)
Cc1cc(O)c(C(C)C)cc1N=O | 66.1%
COc1ccc(C(=O)CCC(=O)O)cc1 | 98.6%
O=C(/C=C/c1c[nH]c2ccccc12)c1ccc(O)c(CN2CCN(c3ccc(F)cc3)CC2)c1 | 97%
O=C(CSc1nc2sc3c(c2c(=O)n1-c1ccccc1)CCCCC3)N/N=C/c1cccc([N+](=O)[O-])c1 | 103%
c1ccc(N2CCN(c3nncc4ccccc34)CC2)nc1 | 96.6%
CN(C)Cc1cc(C(C)(C)CC(C)(C)C)ccc1O | 94.4%
CCOC(=O)CO | 83.5%
CC1CC(C)(C)OB(OC(C)CC(C)(C)OB2OC(C)CC(C)(C)O2)O1 (stereo not given) | 103%
N#C/C(=C\N1C(=O)/C(=C/c2cccc([N+](=O)[O-])c2)SC1=S)c1nc2ccccc2s1 | 94.5%
Cn1cc(-c2ccc3cc(-c4ccc(CC(=O)Nc5cc(C(C)(C)C)on5)cc4)cnc3c2)cn1 | -14.3% (active)
COc1ccc2c(c1)OC(N)=C(C#N)C2c1cc(OC)c(OC)c(OC)c1 (stereo not given) | -30.4% (active)

Compound | growth
Cc1cc(O)c(C2=NN(c3ccc(S(N)(=O)=O)cc3)C(c3ccc(N(C)C)cc3)C2)c(C)c1Cl (stereo not given) | 24.1%
COc1ccc(NC(=O)c2sc3nc(C)c(C(=O)c4ccccc4)cc3c2N)cc1 | 78.8%
O=S(=O)(NCCNc1nccc(-c2c(-c3ccc(F)c(O)c3)nc3occn23)n1)c1ccc(Cl)cc1 | 96.6%
CN(C)C(=O)OCc1ccc2c(Cl)cc(Cl)c(O)c2n1 | 18.8%
O=NC1CC=CCC1c1ccccc1 (stereo not given) | 92.6%
COc1ccc(OC)c(Nc2nc3nonc3nc2Nc2cc(OC)ccc2OC)c1 | 103%
COc1cc(NCCCN(CC(C)C)CC(C)C)c2ncccc2c1 | 89.8%
O=C1Nc2ccc(Br)cc2C12Oc1ccccc1C1CC(c3ccc(F)cc3)=NN12 (stereo not given) | 92.9%
CCOC(=O)NNc1nncc2ccccc12 | 103%
CC(=O)c1sc2c(c1OC(=O)c1ccc(Cl)cc1Cl)c(=O)n(-c1ccccc1)c(=S)n2-c1ccccc1 | -31.9% (active)
O=C1c2cccc3cccc(c23)C(=O)N1CC#Cc1ccc2c3c(cccc13)C(=O)N(CCN1CCNCC1)C2=O | 93%
O=C(O)c1cn(C2CC2)c2cc(N3CCN(C(=O)Nc4nc(-c5ccc(Br)cc5)cs4)CC3)c(F)cc2c1=O | -2.62% (active)
O=S(=O)(NCCCNc1cc(-c2cn(-c3ccccc3)nc2-c2cccc(O)c2)ccn1)c1ccc(F)cc1 | 30.5%
Cn1cc(-c2ccc3ncc(-c4ccc(CC(=O)Nc5cc(C(C)(C)C)nn5C)cc4)cc3c2)cn1 | -36.7% [30 µM] (active)
NCCC(=O)c1ccc(Cl)cc1 | 95.6%
BrCc1cccc(C[P+](c2ccccc2)(c2ccccc2)c2ccccc2)c1 | 12.2%
Cc1cc2c(C)c3cc(C)c(N)cc3nc2cc1N | 19%
CCCCCC(=O)N(CCCC)CCCC | 109%
COc1ccc2[nH]c(-c3ccccc3)c(/C=C(\C#N)S(=O)(=O)c3ccccc3)c2c1 | 1.53% (active)
CCCCC1COc2cccc3c(SCC(=O)N(C)c4cccc5ccccc45)cc[n+]1c23 (stereo not given) | 89.8%

— PubChem BioAssay (NCI)
